Test results: PubChem BioAssay AID1159580 (chemical genetic matrix, 2015)
The campaign covered roughly 5,500 compounds. About 2,000 (36%) were called active. Inconclusive results (about 18%) are left out. No stated cut-off is given here; in the data, active means normalized growth mostly below about 0.91 (no sharp cut-off); inconclusive means no clear call, values can overlap the other calls; inactive means mostly above about 0.92. Some of the results follow.

Test: chemical genetic growth profiling, strain panel (AID 1159580);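 further: tested at 20 µM; growth read once vehicle control cultures reached saturation at 30 °C; 1 = growth at the plate median or of vehicle wells; lower values mean less growth of the strain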
Details: growth OD

Measured: normalized growth

c1ccc2c(c1)CCCC2C1=NCCN1 (stereo not given)
inactive: S. cerevisiae deletion strains, locus YKL009W, strain mrt4, hits give low values 0.995 | S. cerevisiae deletion strains, locus YKL068W, hits give low values 1 | S. cerevisiae deletion strains, locus YKL085W, strain MDH1 (second series), hits give low values 1.01 | S. cerevisiae deletion strains, locus YKL085W, strain MDH1, hits give low values 1.01 | S. cerevisiae deletion strains, locus YKL160W, strain elf1, hits give low values 1.03 | S. cerevisiae deletion strains, locus YKL190W, strain CNB1, hits give low values 1.01 | S. cerevisiae deletion strains, locus YKR001C, strain vps1, hits give low values 0.986 | S. cerevisiae deletion strains, locus YKR026C, strain gcn3, hits give low values 1.02 | S. cerevisiae deletion strains, locus YKR091W, strain srl3, hits give low values 1.03 | S. cerevisiae deletion strains, locus YLL001W, strain dnm1, hits give low values 1.03 | S. cerevisiae deletion strains, locus YLL026W, hits give low values 1.03 | S. cerevisiae deletion strains, locus YLL041C, strain sdh2, hits give low values 1.04 | S. cerevisiae deletion strains, locus YLR027C, strain aat2, hits give low values 1.02 | S. cerevisiae deletion strains, locus YLR039C, strain RIC1, hits give low values 1.03 | S. cerevisiae deletion strains, locus YLR058C, strain SHM2, hits give low values 1.01 | S. cerevisiae deletion strains, locus YLR102C, strain apc9, hits give low values 1 | S. cerevisiae deletion strains, locus YLR113W, strain HOG1, hits give low values 0.982 | S. cerevisiae deletion strains, locus YLR221C, strain rsa3, hits give low values 1.04 | S. cerevisiae deletion strains, locus YLR258W, strain gsy2, hits give low values 1.02 | S. cerevisiae deletion strains, locus YLR262C, strain YPT6 (second series), hits give low values 1.04 | S. cerevisiae deletion strains, locus YLR262C, strain YPT6, hits give low values 1.04 | S. cerevisiae deletion strains, locus YLR268W, strain sec22, hits give low values 1.03 | S. cerevisiae deletion strains, locus YLR320W, strain mms22, hits give low values 1.03 | S. cerevisiae deletion strains, locus YLR330W, strain CHS5, hits give low values 1.01 | S. cerevisiae deletion strains, locus YLR342W, strain FKS1 (second series), hits give low values 1.03 | S. cerevisiae deletion strains, locus YLR342W, strain FKS1, hits give low values 1.02 | S. cerevisiae deletion strains, locus YLR357W, strain rsc2, hits give low values 1.04 | S. cerevisiae deletion strains, locus YLR370C, strain arc18, hits give low values 1.02 | S. cerevisiae deletion strains, locus YLR371W, strain rom2, hits give low values 1.01 | S. cerevisiae deletion strains, locus YLR384C, strain iki3, hits give low values 1.03 | S. cerevisiae deletion strains, locus YLR418C, strain cdc73, hits give low values 0.98 | S. cerevisiae deletion strains, locus YML016C, strain PPZ1, hits give low values 1.01 | S. cerevisiae deletion strains, locus YML032C, strain rad52, hits give low values 1 | S. cerevisiae deletion strains, locus YML120C, strain ndi1, hits give low values 1.01 | S. cerevisiae deletion strains, locus YML124C, strain tub3, hits give low values 0.986 | S. cerevisiae deletion strains, locus YMR058W, strain fet3, hits give low values 1.02 | S. cerevisiae deletion strains, locus YMR078C, strain ctf18, hits give low values 0.997 | S. cerevisiae deletion strains, locus YMR125W, strain sto1, hits give low values 1.03 | S. cerevisiae deletion strains, locus YMR129W, hits give low values 1.02 | S. cerevisiae deletion strains, locus YMR205C, strain PFK2, hits give low values 1.05 | S. cerevisiae deletion strains, locus YMR223W, strain ubp8, hits give low values 0.985 | S. cerevisiae deletion strains, locus YMR231W, strain pep5, hits give low values 1.02 | S. cerevisiae deletion strains, locus YMR263W, strain SAP30, hits give low values 1.01 | S. cerevisiae deletion strains, locus YMR307W, strain GAS1, hits give low values 1 | S. cerevisiae deletion strains, locus YNL067W, strain RPL9B, hits give low values 1 | S. cerevisiae deletion strains, locus YNL071W, strain lat1, hits give low values 1.03 | S. cerevisiae deletion strains, locus YNL128W, strain TEP1, hits give low values 1.02 | S. cerevisiae deletion strains, locus YNL153C, strain GIM3, hits give low values 1.06 | S. cerevisiae deletion strains, locus YNL175C, strain NOP13, hits give low values 0.995 | S. cerevisiae deletion strains, locus YNL183C, strain NPR1, hits give low values 0.953 | S. cerevisiae deletion strains, locus YNL197C, strain WHI3, hits give low values 1 | S. cerevisiae deletion strains, locus YNL209W, strain ssb2, hits give low values 1.02 | S. cerevisiae deletion strains, locus YNL224C, strain SQS1, hits give low values 1 | S. cerevisiae deletion strains, locus YNL233W, strain BNI4, hits give low values 1.01 | S. cerevisiae deletion strains, locus YNL248C, strain rpa49, hits give low values 1.02 | S. cerevisiae deletion strains, locus YNL250W, strain rad50, hits give low values 0.998 | S. cerevisiae deletion strains, locus YNL271C, strain bni1, hits give low values 0.998 | S. cerevisiae deletion strains, locus YNL298W, strain CLA4, hits give low values 1.02 | S. cerevisiae deletion strains, locus YNL307C, strain MCK1, hits give low values 0.995 | S. cerevisiae deletion strains, locus YNL322C, strain KRE1 (second series), hits give low values 1.03 | S. cerevisiae deletion strains, locus YNL322C, strain KRE1, hits give low values 1.01 | S. cerevisiae deletion strains, locus YNR049C, strain mso1, hits give low values 1.02 | S. cerevisiae deletion strains, locus YNR052C, strain pop2, hits give low values 1.01 | S. cerevisiae deletion strains, locus YOL006C, strain TOP1, hits give low values 0.988 | S. cerevisiae deletion strains, locus YOL012C, strain htz1 0.923 | S. cerevisiae deletion strains, locus YOL147C, strain pex11, hits give low values 0.989 | S. cerevisiae deletion strains, locus YOR001W, strain rrp6, hits give low values 1.02 | S. cerevisiae deletion strains, locus YOR061W, strain CKA2, hits give low values 1.01 | S. cerevisiae deletion strains, locus YOR069W, strain VPS5, hits give low values 1.01 | S. cerevisiae deletion strains, locus YOR070C, strain gyp1, hits give low values 1.02 | S. cerevisiae deletion strains, locus YOR080W, strain dia2, hits give low values 1.04 | S. cerevisiae deletion strains, locus YOR083W, strain WHI5 (second series), hits give low values 1.02 | S. cerevisiae deletion strains, locus YOR083W, strain WHI5, hits give low values 1.03 | S. cerevisiae deletion strains, locus YOR106W, strain vam3, hits give low values 1.03 | S. cerevisiae deletion strains, locus YOR136W, strain idh2, hits give low values 0.994 | S. cerevisiae deletion strains, locus YOR144C, strain elg1, hits give low values 0.993 | S. cerevisiae deletion strains, locus YOR184W, strain ser1, hits give low values 0.99 | S. cerevisiae deletion strains, locus YOR231W, strain MKK1, hits give low values 0.978 | S. cerevisiae deletion strains, locus YOR265W, strain rbl2, hits give low values 1.02 | S. cerevisiae deletion strains, locus YOR270C, strain vph1, hits give low values 1.07 | S. cerevisiae deletion strains, locus YOR290C, strain snf2, hits give low values 1.04 | S. cerevisiae deletion strains, locus YOR316C, strain cot1, hits give low values 1 | S. cerevisiae deletion strains, locus YPL051W, strain arl3, hits give low values 1.03 | S. cerevisiae deletion strains, locus YPL055C, strain LGE1, hits give low values 0.995 | S. cerevisiae deletion strains, locus YPL078C, strain atp4, hits give low values 1.01 | S. cerevisiae deletion strains, locus YPL106C, strain sse1, hits give low values 1.06 | S. cerevisiae deletion strains, locus YPL240C, strain hsp82, hits give low values 1.01 | S. cerevisiae deletion strains, locus YPL241C, strain CIN2, hits give low values 1.01 | S. cerevisiae deletion strains, locus YPL256C, strain CLN2, hits give low values 0.959 | S. cerevisiae deletion strains, locus YPR119W, strain clb2, hits give low values 1.01 | S. cerevisiae deletion strains, locus YPR141C, strain kar3, hits give low values 0.981 | S. cerevisiae deletion strains, locus YPR163C, strain tif3, hits give low values 1 | S. cerevisiae deletion strains, locus YPR167C, strain met16, hits give low values 1 | S. cerevisiae deletion strains, strain wtn01, hits give low values 0.996 | S. cerevisiae strains, strain wild type, hits give low values 1.02
